# Compound activity deposited in PubChem by National Center for Advancing Translational Sciences (NCATS).
# ELG1 genotox: induces genotoxicity in HEK293T cells with luciferase-tagged ELG1. 330,000 tested, 1.3% active. HEK293T ELG1-luciferase reporter, luminescence, 16 h. Potency, µM (titrated, usually from 46 µM), most hits filed as activators; further: nearly all actives have a fitted effect of over 60% in size
#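 Cells (2,000/well) expressing the ELG1-luciferase fusion are dosed by pin tool and kept 16 hr at 37 °C, 5% CO2. Signal comes from ONE-Glo luciferase reagent after 30 min at room temperature.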
# Rab9 prom act: Rab9 promoter activation; AID 485297; 320,000 tested, 2.8% active; Potency, µM (titrated, usually from 9.22 µM), actives largely listed as activators; Huh7 Rab9 promoter-luciferase reporter, luminescence, 24 h; further: nearly all actives have a fitted effect of over 60% in size
#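 Luciferase signal after 10 min detection reagent at ambient indicates Rab9 promoter upregulation; stably transfected Huh7 cells were treated 24 h with compound in DMSO at 37 °C, 5% CO2.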
# FLuc counter: inhibits or activates purified firefly luciferase, miR-21 counter-screen | AID 588342 | purified FLuc, Km substrates, luminescence inhibition | P08659 | 360,000 tested, 6.9% active | Potency, µM (highest dose often 57.5 µM), actives largely listed as inhibitors; further: nearly all actives have a fitted effect of over 55% in size
# Target sequence (P08659 whole entry, looked up): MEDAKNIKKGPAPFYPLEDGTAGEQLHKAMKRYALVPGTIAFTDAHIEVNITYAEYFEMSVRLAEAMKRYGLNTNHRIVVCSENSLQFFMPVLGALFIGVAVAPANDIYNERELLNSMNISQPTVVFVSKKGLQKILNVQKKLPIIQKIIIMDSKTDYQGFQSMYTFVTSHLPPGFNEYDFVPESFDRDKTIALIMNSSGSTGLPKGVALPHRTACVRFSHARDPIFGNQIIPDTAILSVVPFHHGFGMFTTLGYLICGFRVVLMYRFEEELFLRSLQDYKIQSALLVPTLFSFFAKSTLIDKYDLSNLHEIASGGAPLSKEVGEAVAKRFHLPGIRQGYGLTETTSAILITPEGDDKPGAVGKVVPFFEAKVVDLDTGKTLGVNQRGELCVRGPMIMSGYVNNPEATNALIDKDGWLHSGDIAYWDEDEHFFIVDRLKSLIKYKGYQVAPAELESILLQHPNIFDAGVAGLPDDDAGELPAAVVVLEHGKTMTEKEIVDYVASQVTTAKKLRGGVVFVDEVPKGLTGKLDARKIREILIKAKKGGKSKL
#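 Purified P. pyralis luciferase, 10 nM final, with Km-level 10 uM D-luciferin and 10 uM ATP in 50 mM Tris acetate pH 7.5, 10 mM Mg acetate, 0.01% Tween-20, 0.05% BSA; 6-point qHTS titration about 60 µM downward; luminescence read.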
# Luc counter: blocks Kinase-Glo luciferase, a counter-screen artifact; Q27757; Kinase-Glo luciferase, ATP luminescence, 8 min; Potency, µM (top dose mostly 38.3 µM), most hits filed as inhibitors; 200,000 tested, 0.28% active; further: nearly all actives have a fitted effect of over 60% in size
#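 Inhibition of Kinase-Glo luciferase light generation was assessed at 10 uM ATP in pH 7.2 imidazole buffer, with luminescence measured after eight minutes at ambient temperature.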
# SMN2 splice enh: enhancers of SMN2 splice variant expression | HEK293 SMN2-luciferase splicing reporter, luminescence, 30-36 h | Potency, µM (highest dose often 46.1 µM), usual class: activators | 210,000 tested, 2.8% active | AID 1458; further: nearly all actives have a fitted effect of over 55% in size
#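 HEK293 cells carry an SMN2 minigene-luciferase reporter in which exon 7 inclusion puts luciferase in frame. Cells were seeded at 2000 cells/well, attached for 10-12 hours, then exposed to compounds for 30-36 hours at 37C before ONE-Glo luminescence.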
# NPC1 promoter act: activators of NPC1 promoter | Huh7 NPC1 promoter luciferase reporter, 24 h | Potency, µM (titrated, usually from 9.22 µM), usual class: activators | 320,000 tested, 2.4% active | AID 485313; further: nearly all actives have a fitted effect of over 60% in size
#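 Huh7 reporter cells (NPC1 promoter driving luciferase) are dosed with compound for 24 h at 37 °C, 5% CO2; luciferase detection reagent is then added and luminescence measured after 10 min at ambient temperature.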
# Numbers stand for hits; – = inactive; ? = inconclusive; · = not tested or not shown; [ ] = another dose, or the depositor's remark. Hits are enriched below; roughly 7.3% of the tested compounds scored in any of these assays. The call rests on the fitted dose curve; in most records, active means well fitted curve in the direction sought with a large enough effect; inconclusive means small, poorly fitted or top-dose-only effect, or another doubt; inactive means no such curve, though single readings can be large; an effect the other way counts as inactive or inconclusive.
SMILES,ELG1 genotox,Rab9 prom act,FLuc counter,Luc counter,SMN2 splice enh,NPC1 promoter act
COc1ccccc1N1CCN(S(=O)(=O)c2ccc3c(c2)CC(C)N3C(C)=O)CC1 (stereo not drawn),–,–,–,·,·,–
CCCC(=O)OC1CC(C)N(C(=O)c2ccccc2)c2ccc(C)cc21 (stereo not drawn),–,–,–,–,–,–
Cc1nc2cc(NC(=O)C3COc4ccccc4O3)ccc2s1 (stereo not drawn),?,?,12µM,–,·,?
O=S1(=O)CC(N2CCCCC2)C(N2CCCCC2)C1 (stereo not drawn),–,–,–,–,–,–
Cc1cc(C(=O)CSc2nc3ccccc3[nH]2)c(C)n1CC1CCCO1 (stereo not drawn),–,?,0.54µM,–,–,?
Cc1nc2cc(-c3ccccc3)nn2c(N)c1-c1ccccc1,1.8µM,0.63µM,·,·,·,1µM
CCOc1ccccc1C(=O)Nc1ccc2nc3n(c(=O)c2c1)CCCCC3,–,–,15µM,·,·,–
CCCc1ccc2oc(C(=O)NCCCN3CCOCC3)c(C)c2c1,?,–[1.84 µM],13.5µM,·,·,–
CN(C)C(=S)N=Nc1[nH]c2ccccc2c1O,–,–,?,–,?,–
CCc1nnc(NS(=O)(=O)c2ccc(N/C=C/C(=O)c3ccc(C)cc3)cc2)s1,–,–,23.9µM,–,?,–
Cc1[nH]nc(Nc2ccc(Br)cc2)c1[N+](=O)[O-],?,3.2µM,9.5µM,·,·,2.8µM
COc1ccc(NC(=O)c2cc(-c3ccco3)on2)cc1OC,?,–,–,·,·,–
Cc1cc(CNC(=O)c2cc(COc3ccc(F)c(F)c3)on2)nn1C,?,1.3µM,?,·,·,2.8µM
CCC1C(=O)C(CC)C(c2ccccc2)NC1c1ccccc1 (stereo not drawn),–,–,–,·,·,–
COCCCNC(=S)N/N=C/c1cccc(OC)c1O,–,–,9.5µM,·,·,–
CC(OC(=O)c1cccc(O)c1)C(=O)N(C)Cc1ccccc1 (stereo not drawn),–,–,–,·,·,–
CC(C)c1ccc(NC(=O)c2ccc(Br)o2)cc1,?,0.631µM,2.13µM,–,2.51µM,0.891µM
Nc1nc(SCC(=O)Nc2ccc([N+](=O)[O-])cc2Br)n[nH]1,–,–,–,–,–,–
CCn1cc(/C=N/NC(=O)c2cc3c(ccc4ccccc43)o2)c2ccccc21,–,–,?,–,–,–
C=CCNC(=O)c1c(N)n(-c2ccc3c(c2)OCO3)c2nc3ccccc3nc12,–,–,–,–,–,–
CCCc1nn(C)c(C(=O)Nc2ccc(C(C)(C)C)cc2)c1Cl,–,–,?,–,–,–
O=C(Cc1ccc2c(c1)OCCO2)N1CCN(S(=O)(=O)c2ccccc2C(F)(F)F)CC1,–,–,–,–,–,–
CC(C)N(Cc1nc(-c2ccccc2)no1)C(=O)C(C)(C)C,–,–,–,–,–,–
CCOC(=O)c1ccc(-c2ccc3[nH]c4ccccc4c(=O)c3c2)cc1F,?,–,0.54µM,·,·,?
Cc1ccc(-c2cc(C(F)(F)F)n3nc(-c4ccc(Cl)cc4)cc3n2)cc1,·,·,–,·,–,·
SMILES,ELG1 genotox,Rab9 prom act,FLuc counter,Luc counter,SMN2 splice enh,NPC1 promoter act
O=C(c1ccc(F)cc1)c1cc2ccc(O)cc2oc1=O,?,–,15µM,·,·,–
Nc1c(Cl)ncnc1NCc1ccccc1,–,–,–,·,·,–
O=C(NC(=S)Nc1ccc(F)c([N+](=O)[O-])c1)c1ccccc1F,–,–,?,–,–,–
COc1ccc(/C=C/C(=O)Nc2ccc(Cl)cc2Cl)cc1,·,·,–,·,–,·
Cc1ccc(/C=C/C(=O)N2CCC(Cc3ccccc3)CC2)cc1,–,–,21µM,–,–[1.84 µM],–
O=C(O)c1ccc2c3n(nc2c1)-c1ccc(Cl)cc1CO3,–,?,1.9µM,·,·,?
COc1ccc([N+](=O)[O-])cc1CSc1ccccn1,–,–,–,–,–,–
Cc1cccc(NC(=O)Nc2ccccc2)n1,?,?,12µM,·,·,?
CCCc1cc(C(=O)NC2CCCCC2)no1,16µM,?,?,–,14µM,4µM
Cc1nc(Cl)cc(N/N=C/c2ccc(O)cc2O)n1,–,–,13µM,·,·,–
CCOC(=O)/C=c1\s/c(=C\c2ccc(C(=O)OC)cc2)c(=O)n1CC(=O)Nc1ccccc1,?,–,–,–,–,–
O=C(CSc1ncccc1-c1nc2ccccc2[nH]1)N1CCCCC1,–,–,17µM,–,–,–
COc1ccc(NC(=O)Nc2nnc(C)s2)cc1,·,·,17µM,·,–,·
Cc1cc(C2=NNC(=NC3CC3)SC2)c(C)n1Cc1ccco1,–,–,0.12µM,?,–,–
Cc1cc(C(=O)N2CCC(CO)(Cc3cccc(C(F)(F)F)c3)CC2)n[nH]1,–,–,–,·,·,–
